Measured values as given in PubChem BioAssay (NCI).
About 83,000 compounds went through this panel and 20% of them were active in at least one assay; those are over-represented in the sample as a whole.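 In brief: 96-well plates, 48 h treatment, single concentration, percent growth endpoint.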 Activity calls are given as the source filed them. Rule for the calls: active = growth percent below 10; inactive = the rest.

Tested on: UACC-62 melanoma
Experiment: NCI-60 one-dose screen, 48 h (100 = growth as untreated, 0 = no growth, -100 = all killed)
Settings: 10 µM unless noted

SMILES | growth
COc1ccc2c(c1)c(-c1nc(-c3c[nH]c4ncccc34)cs1)cn2C | 67.6% (inactive)
O=C(O)c1cccc2c1Cc1cc([N+](=O)[O-])ccc1-2 | 102% (inactive)
CCOc1ccc(NC(=O)c2ccccc2-c2ccccc2C(=O)O)cc1 | 99.2% (inactive)
O=c1c2sc3ncc(Br)cc3c2ncn1-c1cccc(Cl)c1 | 80.3% (inactive)

Tested on: SK-MEL-28 melanoma
Experiment: as above
Settings: 10 µM unless noted

SMILES | growth
Cn1c(/C(C#N)=C/c2ccc3ccccc3c2)cc2ccccc21 | 63.4% (inactive)
Cn1cc(-c2nc(-c3c[nH]c4ncccc34)cs2)c2cc(F)ccc21 | 60.5% (inactive)
CC(=O)N1N=C(c2ccc(C)cc2)CC1c1ccc(Oc2ccc(Br)cc2)cc1 (centres undefined) | 105% (inactive)
NC1=NN=C2N(N)C(=O)c3cnn(-c4ccccc4)c3N2c2nc(-c3ccccc3)cc(-c3ccccc3)c21 | 118% (inactive)
Fc1ccc2nc(-c3cc(-c4ccc5c(c4)OCO5)n[nH]3)[nH]c2c1 | 75.3% (inactive)
CN(C)c1ccc(-c2ccc(-c3ccc(C(=N)N)c(F)c3)s2)cc1 | 74.5% (inactive)
Cc1c(C)c2c(c(C)c1NC(=O)CCCCCCC(=O)O)CCC(C)(CCCC(C)CCCC(C)CCCC(C)C)O2 (centres undefined) | 96.1% (inactive)
Cc1cc(C)nc(NC(N)=NCCc2ccccc2)n1 | 33.8% (inactive)
C=C(C)[C@@H]1CC[C@]2(C(=O)O)CC[C@]3(C)[C@H](CC[C@@H]4[C@@]5(C)C/C(=C/c6ccc(OC)cc6)C(=O)C(C)(C)[C@@H]5CC[C@]43C)[C@@H]12 | 41.3% (inactive)
COc1ccc2[nH]cc(-c3nc(-c4c[nH]c5ncccc45)cs3)c2c1 | 69.9% (inactive)
